{"source": "PubChem BioAssay AID995", "about": "(National Center for Advancing Translational Sciences (NCATS), 2007)", "note": "In all, about 72,000 compounds went through this assay and about 710 (0.99%) were called active. About 7% were inconclusive and are not listed. The sample as a whole holds a higher share of actives than the screen did. Unmarked numbers belong to inactive results. Calls come from the whole dose curve; as a rule, active = well fitted inhibition curve with a large enough effect; inconclusive = small, poorly fitted or top-dose-only effect; inactive = no such curve, though single readings can be large or run the other way. % is set by controls: 0 for no effect and ±100 for the full control effect; potency is the fitted concentration of half-maximal effect."}
{"assay": "qHTS Assay for Inhibitors of the ERK Signaling Pathway using a Homogeneous Screening Assay; note: nearly all actives have a fitted effect of over 55% in size", "conditions": "HEK293-V1b, vasopressin-stimulated pERK AlphaScreen; series mostly up to 57.5 µM; activity, negative = inhibition: at the top concentration", "description": "qHTS Assay for Inhibitors of the ERK Signaling Pathway using a Homogeneous Screening Assay\nNIH Chemical Genomics Center [NCGC]\nNIH Molecular Libraries Screening Centers Network [MLSCN]\nAssay Submitter (PI): Dr. Wei Zheng, NCGC/NIH\nThe Ras/extracellular-signal-regulated kinase (ERK) mitogen activated protein (MAP) kinase signaling pathway (ERK1/2 cascade) plays is a key role in transmitting signals from the cell surface to the nucleus (Nishida and Gotoh 1993; Chang and Karin, 2001). The cascade is initiated by the small G-protein Ras, which recruits Raf […], where activation occurs. Alternatively, this pathway can be activated by elevating intracellular cAMP.\nActivation of the ERK pathway is essential in increased cell division and cell survival. Sustained and constitutive activation of the ERK pathway, however, has been linked to uncontrolled cell proliferation, increased cell survival, and tumor progression. Thus, the ERK has been as an attractive target for cancer chemotherapy in the past few years (Sebolt-Leopold and Herrera, 2004). Given its physiological and pathological importance, assessment of ERK phosphorylation has been broadly performed in both basic research and drug discovery. Most assays for the measurement of ERK phosphorylation use the antibody-based detection methods, such as western blot and ELISA. These assays require multiple reagent additions with cell wash steps and are not suitable for high throughout screening.\nThe current cell-based ERK phosphorylation assay was performed using AlphaScreen platform. AlphaScreen is a two bead-based proximity-dependent chemical energy transfer luminescent assay platform. The assay reagents (ERK SureFire(TM) kit) were supplied from TGR BioSciences (Australia). In the presence of specific antibodies, phosphorylated ERK will bring \"donor\" and \"acceptor\" beads to a proximity range (<200 nm), and subsequently lead a chemical luminescent reaction upon exciting donor beads with 680 nm laser. To exclude the assay-related false positives, we used a biotinylated rabbit IgG to perform counter-screen. The biotinylated antibody mimics the phosphorylated ERK1/2 for bringing streptavidin coated beads and protein-A coated beads to a proximity range for the AlphaScreen detection.\nNCGC Assay Protocol Summary:\nHEK293 cells stably expressing type-1 vasopressin receptor (V1b) were maintained in DMEM medium (Invitrogen, Carlsbad, CA) at 37C under a humidified atmosphere containing 5% CO2 and 95% air. The medium contained 10% FBS, 2 mM L-glutamine, non-essential amino acid, pyruvate and 50 U/ml penicillin and 50 ug/ml streptomycin (Invitrogen). The aliquots of frozen cells were stored at -135C and used for the compound screening. All compounds were screened as titrations from 0.6 nM to 46 uM final concentration. Vasopressin was used to stimulate the ERK phosphorylation pathway. The ERK phosphorylation in cells was determined using an AlphaScreen assay kit provided by PerkinElmer. Data were normalized to the controls for basal activity (DMSO only) and 100% activation (25 nM vasopressin). AC50 values were determined from concentration-response data modeled with the standard Hill equation.\n(1) Seed 4 ul/well of resuspended frozen HEK293 cells containing 2000 cells in white 1536-well plates for overnight with 1% FBS at 37C under a humidified atmosphere containing 5% CO2 and 95% air.\n(2) Add 23 nL compounds in DMSO solution. The final titration was 0.6 nM to 46 uM.\n(3) Incubate at 37C for 30 min.\n(4) Dispense 0.5uL vasopressin (25 nM in final)\n(5) Incubate at 37C for 5 min.\n(6) Dispense 0.5uL of 1:2 diluted 5x lysis buffer.\n(7) Incubate at 37C for 10 min.\n(8) Dispense 1.5uL of mixture of activation buffer and reaction buffer with AlphaScreen beads (streptavidin donor beads and protein-A acceptor beads, 10 ng/well for each).\n(9) Incubate at room temperature for 5 hr.\n(10) Detect the assay plate in an EnVision plate reader (PerkinElmer) using the AlphaScreen detection mode.\n[…]"}
{"smiles": "Oc1ccc(O)c2c(O)cccc12", "activity, negative = inhibition": "-3.49%"}
{"smiles": "N[C@H](C(=O)O)c1ccc(C(=O)O)c(O)c1", "activity, negative = inhibition": "-22.7%"}
{"smiles": "O=C(CSc1nnc(-c2cnccn2)n1Cc1ccco1)c1ccc(Cl)c(Cl)c1", "activity, negative = inhibition": "-26.5%"}
{"smiles": "C/C(=C\\C(=O)c1ccccc1)Nc1cccc(O)c1", "Potency": "7.94 µM (active)"}
{"smiles": "COc1ccc2[nH]cc(CCNc3nc(-c4cccc(NS(C)(=O)=O)c4)nc4ccccc34)c2c1", "activity, negative = inhibition": "-30.4%"}
{"smiles": "O=C(c1ccco1)N1CCN(C(=O)C2CC(c3ccc(Cl)c(Cl)c3)=NO2)CC1", "note": "(stereo unspecified)", "Potency": "20 µM (active)"}
{"smiles": "C[C@@H]1O[C@@H](OC[C@H]2O[C@@H](Oc3c(-c4cccc(O)c4O)oc4cc(O)cc(O)c4c3=O)[C@H](O)[C@@H](O)[C@@H]2O)[C@H](O)[C@H](O)[C@H]1O", "activity, negative = inhibition": "-17.5%"}
{"smiles": "COc1ccc2c3c1OC1CC(O)C=C[C@@]31CCN(C)C2", "note": "(stereo partly specified)", "activity, negative = inhibition": "14%"}
{"smiles": "Nc1ncn(C2OC(CO)C(O)C2O)c(=O)n1", "note": "(stereo unspecified)", "activity, negative = inhibition": "15.1%"}
{"smiles": "CC1(C)SC2C(NC(=O)COc3ccccc3)C(=O)N2C1C(=O)O", "note": "(stereo unspecified)", "activity, negative = inhibition": "5.65%"}
{"smiles": "Cn1c(N)c(C(=O)COC(=O)c2cc(C(F)(F)F)nc3c(C(F)(F)F)cccc23)c(=O)n(C)c1=O", "activity, negative = inhibition": "-13.9%"}
{"smiles": "N#Cc1ccccc1-c1ccc2ncnc(NCc3cccnc3)c2c1", "activity, negative = inhibition": "-12.3%"}
{"smiles": "O=C(Nc1ccccc1)N[C@H]1C[C@H](C(=O)O)Nc2cc(Cl)cc(Cl)c21", "activity, negative = inhibition": "-10.9%"}
{"smiles": "O=C(O)c1nn(-c2ccc(Cl)cc2)c2c1C(=O)c1ccccc1C2=O", "activity, negative = inhibition": "-10.9% [at 11.5 µM]"}
{"smiles": "Clc1ccc(C=Nc2ccc3c(c2)Cc2ccccc2-3)c(Cl)c1", "activity, negative = inhibition": "9.67% [at 11.5 µM]"}
{"smiles": "COC(=O)[C@@H]1C[C@H]2CC[C@H](O)C[C@H]2N1Cc1ccc(N2CCN(C)CC2)cc1", "activity, negative = inhibition": "11.9%"}
{"smiles": "O=c1c(-c2ccc(F)cc2)nc2cnc(N3CCOCC3)nc2n1-c1ccccc1", "activity, negative = inhibition": "-29%"}
{"smiles": "Nc1nc2nc(Cl)[nH]c2c(=O)[nH]1", "activity, negative = inhibition": "19.7%"}
{"smiles": "CN(C)/C=N/c1cc(=O)n(C)c(=O)n1CC1CC1", "activity, negative = inhibition": "0.0595%"}
{"smiles": "C=CCn1c(SCC(=O)Nc2nc3ccccc3s2)nnc1-c1ccccc1O", "Potency": "15.8 µM (active)"}
{"smiles": "Cc1ccc(-c2nn(CC(C)(C)C)c3ncnc(N)c23)cc1", "Potency": "7.94 µM (active)"}
{"smiles": "N#CCC(=O)NC(=O)NCC1CC1", "activity, negative = inhibition": "12.1%"}
{"smiles": "CCOc1ccccc1-n1c(SCC(=O)NCc2ccco2)nnc1-c1ccncc1", "activity, negative = inhibition": "-1.62%"}
{"smiles": "CC1CC[C@@]23CCC4(C)[C@@]5(C)CCC6C(C)(C)C(O)CC[C@@]6(C)C5C=C[C@@]4(OC2=O)C3C1C", "note": "(stereo partly specified)", "activity, negative = inhibition": "10.4%"}
{"smiles": "CO[C@H]1COC(=O)C/C=C\\[C@H](C)COC(=O)[C@@H](OCc2ccccc2)/C=C\\[C@@H]1C", "activity, negative = inhibition": "0.999% [at 11.5 µM]"}
{"smiles": "CC(=O)OCC(=O)[C@@]1(O)CCC2C3CCC4=CC(=O)CC[C@@]4(C)[C@]3(F)C(O)C[C@]21C", "note": "(stereo partly specified)", "activity, negative = inhibition": "-18%"}
{"smiles": "COC(=O)[C@@]1(Cc2ccc(F)cc2)[C@H]2c3cc(C(=O)N4CCCC4)n(Cc4ccc(OC(F)(F)F)cc4)c3C[C@H]2CN1C(=O)c1ccccc1", "activity, negative = inhibition": "4.38%"}
{"smiles": "C[C@@H]1/C=C\\CC(=O)OC[C@H]2O[C@@H](C=C[C@@H]2O)[C@H](C)/C=C\\CC(=O)OC[C@H]2O[C@H]1C=C[C@@H]2O", "activity, negative = inhibition": "20.6% [at 11.5 µM]"}
{"smiles": "Cc1noc(C)c1-c1nc(Nc2ccccc2)c2ccccc2n1", "activity, negative = inhibition": "-25.9%"}
{"smiles": "COCCn1c(=O)c(-c2cccc(F)c2)nc2cncnc21", "activity, negative = inhibition": "-9.32%"}
{"smiles": "CCC[C@@H]1C[C@@]1(CCC)[C@@H](NC(=O)c1ccccc1)c1ccc(C(=O)OC)cc1", "activity, negative = inhibition": "23.3%"}
{"smiles": "Cc1noc(C)c1-c1nccc(N2CCOCC2)n1", "activity, negative = inhibition": "-10.5%"}
{"smiles": "COc1ccccc1N1CCN(CCN2C(=O)c3ccccc3C(C)(C)C2=O)CC1", "activity, negative = inhibition": "-25.3%"}
{"smiles": "NCCCNCCCCN(CCCN)/[N+]([O-])=N/O", "activity, negative = inhibition": "-1.46%"}
{"smiles": "CN(C)CCc1c[nH]c2ccc(Cn3cncn3)cc12", "activity, negative = inhibition": "20.1%"}
{"smiles": "O=C(Nc1c[nH]c(=O)[nH]c1=O)Oc1ccccc1", "activity, negative = inhibition": "-1.65% [at 11.5 µM]"}
{"smiles": "N#Cc1cccc(-c2ccc3ncnc(NCc4cccs4)c3c2)c1", "activity, negative = inhibition": "-25.3%"}
{"smiles": "Cn1c(=O)[nH]c(=O)c2c1nc(Br)n2CCCCSc1nc2ccccc2o1", "Potency": "31.6 µM (active)"}
{"smiles": "COc1ccccc1N1CCN(C[C@@H]2CN3C(=O)N(C)c4ccccc4C3=N2)CC1", "activity, negative = inhibition": "-15.9%"}
{"smiles": "CC1(C)OC(C(O)(c2ccccc2)c2ccccc2)C(C(O)(c2ccccc2)c2ccccc2)O1", "note": "(stereo unspecified)", "activity, negative = inhibition": "31.6% [at 11.5 µM]"}
{"smiles": "CCCN1[C@H](C(=O)OC)C[C@@]2(O)[C@@H](O)[C@@H](O)[C@@H](O)C[C@@H]12", "activity, negative = inhibition": "26.9%"}
{"smiles": "COc1ccc(-c2nn3c(-c4ccccc4)nnc3s2)cc1OC", "Potency": "7.94 µM (active)"}
{"smiles": "COc1cc(-c2nn3c(-c4cccc(C)c4)nnc3s2)cc(OC)c1OC", "activity, negative = inhibition": "-16.6%"}
{"smiles": "CCC(C)(C)N=C(NC#N)Nc1cccnc1", "activity, negative = inhibition": "-7.8%"}
{"smiles": "COC(=O)[C@@]1(Cc2ccccc2)[C@H]2c3cc(C(=O)N4CCCC4)n(Cc4ccc(C)o4)c3C[C@H]2CN1C(=O)c1ccccc1", "activity, negative = inhibition": "-4.58%"}
{"smiles": "CCCOC(=O)C1=C(C)NC2=C(C(=O)C(C(=O)OC)C(C)C2)C1c1ccc(N(C)C)cc1", "note": "(stereo unspecified)", "activity, negative = inhibition": "-12.3%"}
